Laboratory results published in PubChem BioAssay AID720 (The Scripps Research Institute Molecular Screening Center, 2007).
About 140 (0.14%) of roughly 97,000 compounds were called active.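 How the source made its calls: active means inhibition above the screen-wide mean inhibition plus 3 SD (cut at about 15% in these data); inactive means the rest.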 The entries come from a sample that favours actives as a whole.

What follows are molecules tested against Ephrin type-B receptor 4 (Homo sapiens) (UniProt P54760) (assay: blockers of EphB4 ligand binding – biochemical, TNYL-RAW peptide probe, fluorescence polarization, primary screen (AID 720;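 further: 0% = DMSO wells and 100% = excess unlabeled TNYL-RAW peptide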)). Conditions: EphB4 LBD / TNYL-RAW-Alexa532 peptide, at 7 µM, active compounds read high.
Ephrin type-B receptor 4 (Homo sapiens), sequence (P54760 whole entry, looked up, the tested form may be a part): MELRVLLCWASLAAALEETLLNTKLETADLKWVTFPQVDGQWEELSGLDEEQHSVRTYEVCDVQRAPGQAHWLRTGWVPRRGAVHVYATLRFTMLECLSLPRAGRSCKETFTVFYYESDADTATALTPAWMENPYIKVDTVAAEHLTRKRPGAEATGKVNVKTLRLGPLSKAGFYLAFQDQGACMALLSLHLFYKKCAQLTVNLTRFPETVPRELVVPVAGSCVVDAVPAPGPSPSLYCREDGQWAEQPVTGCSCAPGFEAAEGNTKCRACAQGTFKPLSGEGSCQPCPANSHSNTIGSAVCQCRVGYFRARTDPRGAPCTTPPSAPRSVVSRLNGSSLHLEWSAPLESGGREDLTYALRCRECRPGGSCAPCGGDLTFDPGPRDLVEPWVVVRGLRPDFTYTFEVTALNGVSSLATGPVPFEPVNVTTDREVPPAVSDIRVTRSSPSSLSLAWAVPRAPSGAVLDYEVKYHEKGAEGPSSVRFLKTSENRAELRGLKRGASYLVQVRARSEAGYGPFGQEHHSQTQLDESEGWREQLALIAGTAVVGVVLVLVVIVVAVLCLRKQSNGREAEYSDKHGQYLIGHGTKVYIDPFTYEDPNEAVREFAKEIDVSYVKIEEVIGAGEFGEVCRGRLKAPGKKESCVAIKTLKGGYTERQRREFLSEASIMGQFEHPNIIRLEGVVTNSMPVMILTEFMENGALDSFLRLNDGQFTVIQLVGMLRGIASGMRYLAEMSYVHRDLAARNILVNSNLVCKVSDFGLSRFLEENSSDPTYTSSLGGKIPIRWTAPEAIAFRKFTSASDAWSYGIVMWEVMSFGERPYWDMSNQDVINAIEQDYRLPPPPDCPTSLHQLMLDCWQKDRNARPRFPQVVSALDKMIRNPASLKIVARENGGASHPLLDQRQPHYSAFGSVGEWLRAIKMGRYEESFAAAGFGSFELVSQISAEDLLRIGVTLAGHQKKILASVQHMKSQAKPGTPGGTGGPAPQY

inhibition, inactive:
CCOCCn1c(C(C)C)nc2ccccc21 0.96%, CCC(=O)Nc1ccc(C(=O)Nc2cc(C)on2)cc1 3.48%, O=C1CCCC2=C1C(c1ccccc1)n1c(s/c(=C/c3cccc(F)c3)c1=O)=N2 (configuration not stated) 1.22%, CCOC(=O)c1ccc2c(c1)nc(C)n2CC -0.83%, COc1ccc(NC(=O)/C(Cl)=C(/Cl)S(=O)Cc2ccc(C)cc2)cn1 (configuration not stated) 7.2%, O=C(Nc1cccc(NC(=O)c2ccco2)c1)c1cnccn1 -6.85%, O=C(COC(=O)c1ccc(S(=O)(=O)N2CCc3ccccc3C2)cc1)NC(=O)NCc1ccco1 3.64%, O=C(ON=C1CCN(S(=O)(=O)c2ccccc2)CC1)c1ccc(Cl)cc1 -2.79%, CCc1c(-c2ccccc2)nc(N)c(C#N)c1-c1cccs1 -6.33%, CCc1nn(-c2cc(Oc3cccc4ccccc34)nc(-c3ccccc3)n2)c(N)c1C#N -9.42%, O=C(Cc1ccc(S(=O)(=O)N2CCOCC2)s1)NCCC(c1ccccc1)c1ccccc1 -2.3%, O=C(Nc1sc2c(c1-c1nc3ccccc3[nH]1)CCCC2)C1CC1 -2.93%, O=C(NC1CC1)c1ccc2c(c1)NC(=O)c1ccccc1S2 0.56%, COc1ccc(C2C(C(C)=O)=C(O)C(=O)N2Cc2cccnc2)cc1 (configuration not stated) 1.74%, CCOC(=O)c1[nH]c(C)c(C(=O)OCC(=O)N2c3ccccc3CC2C)c1C (configuration not stated) 2.53%, O=c1c2ccccc2nc2n1C1(CCCCC1)Cc1ccccc1-2 6.44%, CCOC(=O)c1c(NC(=O)CCCN2CCOCC2)sc2c1CC(C)(C)OC2 7.6%, C=CCOc1c2ccc(C(=O)N(CC)c3ccc(OC)cc3)cc2nn1C 0.66%, COc1ccc(CNC(=O)CCn2cccc2)cc1 -2.06%, O=C(CSC1=Nc2ccccc2C2=NC(CC(=O)NCc3ccco3)C(=O)N12)NCc1ccco1 (configuration not stated) -6.96%, O=C1c2ccccc2C(=O)N1CCCc1nc(-c2ccccc2)no1 5.53%, CCOC(=O)C1=C(c2ccccc2)N=C2SCC(=O)N2C1c1ccc(O)c(OC)c1 (configuration not stated) 2.71%, COc1ccc(OCCCC(=O)Oc2ccc(OC)cc2)cc1 5.05%, C=CCN1C(=O)C(Cc2cccc(Cl)c2)S/C1=N/N=C/c1ccco1 (configuration not stated) 2.87%, O=C(N/N=C/c1ccc(O)cc1)/C(=C/c1ccc([N+](=O)[O-])cc1)NC(=O)c1ccccc1 -1.89%, O=C(COC(=O)c1n[nH]c2ccccc12)NCc1ccccc1 1.83%

inhibition, active:
O=C(C1=C(O)C(=O)N(Cc2ccccc2)C1c1cccnc1)c1ccco1 (configuration not stated) 27%
